Several values for one entry are separate records, joined by “and”; a condition that tells them apart may be missing. Identical values can stand only once.
Legend:
Settings in all cases: Compound concentration 20.0 uM, Protein concentration 2.0 uM, Result type QC Liability
[1] = target: Tyrosine-protein kinase ABL1 (Homo sapiens) (UniProt P00519)
[2] = target: Cyclin-dependent kinase 2 (Homo sapiens) (UniProt P24941)
[3] = target: Casein kinase I isoform delta (Homo sapiens) (UniProt P48730)
[4] = target: Glycogen synthase kinase-3 beta (Homo sapiens) (UniProt P49841)
Chain of Glycogen synthase kinase-3 beta (Homo sapiens) (P49841 whole entry, looked up): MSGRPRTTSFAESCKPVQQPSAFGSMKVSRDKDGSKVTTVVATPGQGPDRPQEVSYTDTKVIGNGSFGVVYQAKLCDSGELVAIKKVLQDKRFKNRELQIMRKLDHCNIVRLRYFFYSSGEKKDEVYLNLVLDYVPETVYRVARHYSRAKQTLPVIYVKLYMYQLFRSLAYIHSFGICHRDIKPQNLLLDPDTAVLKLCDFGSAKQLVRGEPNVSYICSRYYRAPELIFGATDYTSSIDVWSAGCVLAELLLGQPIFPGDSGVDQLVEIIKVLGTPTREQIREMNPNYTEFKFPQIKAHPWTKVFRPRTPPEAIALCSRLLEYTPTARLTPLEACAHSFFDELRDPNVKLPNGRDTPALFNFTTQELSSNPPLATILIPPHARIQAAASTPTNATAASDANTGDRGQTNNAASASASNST

[5] = target: Mitogen-activated protein kinase 1 (Homo sapiens) (UniProt P28482)
Chain of Mitogen-activated protein kinase 1 (Homo sapiens) (P28482 whole entry): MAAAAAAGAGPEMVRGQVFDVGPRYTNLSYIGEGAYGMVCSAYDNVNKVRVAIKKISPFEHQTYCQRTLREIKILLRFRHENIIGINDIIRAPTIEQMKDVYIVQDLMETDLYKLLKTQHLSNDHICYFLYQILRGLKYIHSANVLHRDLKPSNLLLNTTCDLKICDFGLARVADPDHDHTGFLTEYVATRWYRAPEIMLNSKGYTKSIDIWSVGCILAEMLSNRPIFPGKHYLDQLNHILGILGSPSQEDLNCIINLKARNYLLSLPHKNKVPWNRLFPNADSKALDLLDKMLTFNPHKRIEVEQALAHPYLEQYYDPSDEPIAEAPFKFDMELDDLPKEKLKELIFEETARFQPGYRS

[6] = target: T1, Aurora kinase A (Homo sapiens) (UniProt O14965)
T1 sequence (whole entry): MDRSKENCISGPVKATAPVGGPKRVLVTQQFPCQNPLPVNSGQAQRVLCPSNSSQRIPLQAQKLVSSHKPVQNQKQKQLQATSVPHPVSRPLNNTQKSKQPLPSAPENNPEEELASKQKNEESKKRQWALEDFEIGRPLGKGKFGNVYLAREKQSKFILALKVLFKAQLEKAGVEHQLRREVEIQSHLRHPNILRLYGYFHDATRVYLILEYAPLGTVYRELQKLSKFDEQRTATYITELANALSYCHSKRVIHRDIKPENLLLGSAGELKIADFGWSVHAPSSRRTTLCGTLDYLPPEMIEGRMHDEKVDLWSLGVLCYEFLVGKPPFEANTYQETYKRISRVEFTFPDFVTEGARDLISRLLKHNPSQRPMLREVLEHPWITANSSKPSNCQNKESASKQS

Chain of Casein kinase I isoform delta (Homo sapiens) (P48730 whole entry, looked up, canonical isoform): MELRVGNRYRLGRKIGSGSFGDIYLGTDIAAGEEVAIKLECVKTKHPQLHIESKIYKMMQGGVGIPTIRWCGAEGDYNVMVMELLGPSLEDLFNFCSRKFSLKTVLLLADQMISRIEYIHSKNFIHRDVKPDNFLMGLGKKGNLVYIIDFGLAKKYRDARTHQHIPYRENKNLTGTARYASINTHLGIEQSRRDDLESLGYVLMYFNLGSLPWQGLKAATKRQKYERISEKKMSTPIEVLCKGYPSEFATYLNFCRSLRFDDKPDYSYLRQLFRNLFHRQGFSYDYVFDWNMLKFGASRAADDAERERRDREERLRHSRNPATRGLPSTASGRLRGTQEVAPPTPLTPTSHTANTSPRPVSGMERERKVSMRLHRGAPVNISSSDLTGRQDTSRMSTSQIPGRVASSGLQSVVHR
Chain of Tyrosine-protein kinase ABL1 (Homo sapiens) (P00519 whole entry): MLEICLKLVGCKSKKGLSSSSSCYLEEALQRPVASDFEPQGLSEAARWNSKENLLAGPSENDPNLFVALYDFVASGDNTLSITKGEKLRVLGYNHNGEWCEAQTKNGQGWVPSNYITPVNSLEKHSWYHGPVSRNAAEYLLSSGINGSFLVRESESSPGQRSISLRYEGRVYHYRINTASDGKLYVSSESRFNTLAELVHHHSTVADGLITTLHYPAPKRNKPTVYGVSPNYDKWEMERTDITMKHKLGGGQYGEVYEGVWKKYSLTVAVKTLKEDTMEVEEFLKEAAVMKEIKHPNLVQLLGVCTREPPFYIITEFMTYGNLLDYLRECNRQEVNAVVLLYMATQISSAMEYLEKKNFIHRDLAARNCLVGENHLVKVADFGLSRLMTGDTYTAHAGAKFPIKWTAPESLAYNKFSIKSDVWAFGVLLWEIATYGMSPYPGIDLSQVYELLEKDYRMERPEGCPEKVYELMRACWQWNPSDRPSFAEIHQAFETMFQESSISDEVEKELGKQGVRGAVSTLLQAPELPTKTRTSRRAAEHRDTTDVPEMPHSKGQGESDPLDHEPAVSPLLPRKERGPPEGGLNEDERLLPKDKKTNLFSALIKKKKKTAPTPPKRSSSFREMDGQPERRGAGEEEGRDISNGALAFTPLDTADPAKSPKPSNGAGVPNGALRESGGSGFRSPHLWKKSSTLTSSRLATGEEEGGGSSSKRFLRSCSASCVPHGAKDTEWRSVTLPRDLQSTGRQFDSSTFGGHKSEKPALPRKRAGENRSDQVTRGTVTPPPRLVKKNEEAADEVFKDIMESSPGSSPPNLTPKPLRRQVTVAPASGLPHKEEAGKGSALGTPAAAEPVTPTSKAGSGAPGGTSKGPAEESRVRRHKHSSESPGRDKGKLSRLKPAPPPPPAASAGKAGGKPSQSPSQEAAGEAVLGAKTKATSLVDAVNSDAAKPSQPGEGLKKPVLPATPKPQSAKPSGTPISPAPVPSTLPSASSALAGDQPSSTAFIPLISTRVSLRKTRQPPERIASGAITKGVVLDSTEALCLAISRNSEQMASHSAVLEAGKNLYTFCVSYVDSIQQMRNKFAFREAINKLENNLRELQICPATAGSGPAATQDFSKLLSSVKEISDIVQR

Row | SMILES | ΔTm [1] | ΔTm [2] | ΔTm [3] | ΔTm [4] | ΔTm [5] | ΔTm [6]
1 | Cc1cc(S(=O)(=O)N2CC(C)(C)c3cc(-c4ccc(C(F)(F)F)cc4)ccc32)ccc1OCC(=O)O | 0 °C | -2.88 °C | -0.16 °C | -5.32 °C | -9.76 °C | -1.56 °C
2 | Cc1cc(-c2cc3ncccc3c(OC[C@H]3CCCNC3)n2)ccc1N(C)C | 5.72 °C | 0.38 °C | 2.65 °C | 1.68 °C | 0.09 °C | 7.37 °C
3 | O=C(O)CCCc1cc2cc(Cl)ccc2n1S(=O)(=O)c1ccc2ncsc2c1 | 0.34 °C | 0.24 °C | 1.03 °C | -2.46 °C | 0.26 °C | -0.83 °C
4 | Cc1cc2c(-c3ccco3)cnc(N[C@@H]3CCN(C)C[C@H]3C(=O)NC3CCCCC3)c2[nH]c1=O | 0.07 °C | 0.91 °C | -0.09 °C | -0.51 °C | 0.54 °C | 0.79 °C
5 | CC(=O)N1CCN([C@H]2CCC[C@@H](NC(=O)c3cc4c(F)ccc(C)c4[nH]3)C2)CC1 | 0.29 °C | 0.89 °C | 0.05 °C | -0.56 °C | 0.42 °C | -0.61 °C
6 | COc1cc(C)c(S(=O)(=O)N(C)CCC(=O)N[C@H]2CC[C@@H](N3CCC4CN(C)CC4C3)CC2)c(C)c1 (some centres not stated) | 0.38 °C | -0.04 °C | 0.64 °C | 0.15 °C | 0.83 °C | -0.36 °C
7 | CCC(F)(F)c1cc(N2CCC(S(C)(=O)=O)CC2)nc2sc(C(N)=O)c(N)c12 | 0.45 °C and 1.08 °C and 2.55 °C | 0.38 °C and 0.74 °C and 0.49 °C | 1.03 °C and 1.35 °C and 2.12 °C | 0.35 °C and -0.21 °C and 1.09 °C | 0.45 °C and 0.46 °C and 0.62 °C | 0.98 °C and 0.42 °C and 1.33 °C
8 | CCCCC(C)(O)C/C=C/[C@H]1[C@H](O)CC(=O)[C@@H]1CCCCCCC(=O)O (some centres not stated) | 0.39 °C | 0.57 °C | -0.02 °C | 0.33 °C | -0.33 °C | -0.31 °C
9 | COCCNC1CCC(Nc2cc(-c3csc(NCC4(C#N)CCOCC4)n3)c(Cl)cn2)CC1 (configuration not stated) | 0.32 °C | 1.7 °C | 2.18 °C | 6.51 °C | 0.43 °C | 1.44 °C
10 | CS(=O)(=O)c1cc(C2(NC(=O)c3cncc4c3cnn4-c3ccc(F)cc3)CC2)ccn1 | 0.11 °C | 0.77 °C | 0.73 °C | -0.04 °C | -0.47 °C | 0.05 °C
11 | C[C@H](NC(=O)c1cc(Cl)ccc1Oc1ccc(F)cc1)c1ccc(C(=O)O)cc1 | -0.11 °C | 0.27 °C | -2.45 °C | 0.51 °C | 0.18 °C | -0.14 °C
12 | CNc1[nH]c(Nc2ccc(C(=O)N3CCOCC3)cc2OC)nc2ncc(Cl)c1-2 | 0.1 °C | -0.26 °C | 4.5 °C | -1.11 °C | 0.86 °C | 1 °C
13 | COC(=O)c1ccc2c(c1)NC(=O)/C2=C(\Nc1ccc(-c2nccn2C)cc1)c1ccccc1 | 3.43 °C | 0.27 °C | -0.5 °C | 1.96 °C | -6.31 °C | -1.46 °C
14 | CNc1ncc2cc(-c3ccc(-c4cccc(C)n4)cc3Cl)c(=O)n(C[C@H]3OC[C@H](N)CO3)c2n1 | 5.88 °C | 1.85 °C | 1.07 °C | 0.45 °C | -0.4 °C | 8.51 °C
15 | CCOC(=O)c1cc2cc(-c3cc(C(=O)NCc4ccc(C(=O)O)cc4)nn3C)ccc2[nH]1 | 0.13 °C | -0.6 °C | 0.53 °C | 0.78 °C | -0.1 °C | 1.73 °C
16 | Cn1cnc(Cn2ccc3ccc(CNCc4[nH]c5ccccc5c4[C@@H]4NC(=O)c5ccc(O)cc54)cc32)c1 | 0.7 °C | 0.07 °C | 0.29 °C | -0.16 °C | 0.02 °C | 0.7 °C
17 | Cc1cc(=O)oc2cc(NC(=O)[C@H](Cc3ccc(I)cc3)NC(=O)[C@H]3N[C@@H]4CC[C@H]3C4)ccc12 | 0 °C | -0.62 °C | 0.37 °C | -0.08 °C | 0.09 °C | -0.48 °C
18 | COc1cc(C(=O)O)ncc1C#Cc1ccccc1NS(=O)(=O)c1cccc2c(N(C)C)ccnc12 | 0.14 °C | -0.3 °C | 0.08 °C | -0.76 °C | 0.42 °C | 0.72 °C
19 | CCOC(=O)CS(=O)(=O)c1ccc([C@@H](CO)NC(=O)c2cc3c(Cl)c(Cl)c(C)cc3n2C)cc1 | -1.39 °C | 0.21 °C | 1.93 °C | -1.8 °C | 0.66 °C | -4.67 °C
20 | CCN(C(=O)c1cc(F)ccc1Oc1cncnc1N1CC2(CCN(C[C@H]3CC[C@H](NS(=O)(=O)CC)CC3)CC2)C1)C(C)C | 0.01 °C | 0.94 °C | -0.25 °C | -0.47 °C | 0.35 °C | -1.01 °C
21 | NC(=O)OC[C@H](NC(=O)Cn1nc(-c2ccc(Cl)cc2)n(C[C@H](O)C(F)(F)F)c1=O)c1cccc(C(F)(F)F)c1 | 1.4 °C | 1.62 °C | 0.82 °C | 2.1 °C | 1.35 °C | 0.82 °C
22 | CCS(=O)(=O)c1cc2cc(C[C@@](O)(CC(C)(C)c3ccc(F)cc3C(N)=O)C(F)(F)F)[nH]c2cn1 | -0.47 °C and 0.04 °C | 0.64 °C and 0.86 °C | 0.37 °C and 0.15 °C | -0.42 °C and -0.19 °C | -0.08 °C and 0.35 °C | -0.24 °C and 0.19 °C
23 | Nc1nc(-c2nn(Cc3ccccc3F)c3ncccc23)ncc1C1CC1 | 0.84 °C | 0.56 °C | 0.44 °C | -0.21 °C | 0.15 °C | 0.14 °C
24 | COCCc1ccc(-c2c(C)nc3c(N4CCOCC4)ccnn23)cn1 | 0.28 °C | 0.2 °C | 0.24 °C | -0.61 °C | 0.69 °C | 0.4 °C

Row | SMILES | ΔTm [1] | ΔTm [2] | ΔTm [3] | ΔTm [4] | ΔTm [5] | ΔTm [6]
25 | NC(=O)C1CCCc2c1[nH]c1ccc(Cl)cc21 (configuration not stated) | 0.05 °C | 0.79 °C | 0.23 °C | -0.8 °C | 0.44 °C | 0.7 °C
26 | CSc1nc2c(c(=O)n(C)c(=O)n2C)n1C | 0.1 °C | 0.27 °C | 0.33 °C | -0.85 °C | 0.33 °C | -0.13 °C
27 | O=C(O)/C=C/c1ccc(Cn2ccnc2)cc1 | 0.1 °C | 0.39 °C | 0.22 °C | 0.69 °C | 0.29 °C | 0.06 °C
28 | CCc1nc(-c2cccc(C)c2)c(-c2ccnc(NC(=O)c3ccccc3)c2)s1 | 1.26 °C | -1.36 °C | 4.93 °C | -1.07 °C | -0.25 °C | -1.25 °C
29 | Cn1cncc1-c1cn(-c2cccc(C(=O)Nc3cccc(C(F)(F)F)c3)c2)nn1 | 7.19 °C | 0.01 °C | -7.39 °C | -0.16 °C | -8.38 °C | 1.95 °C
30 | C/C(=C\C(=O)Nc1ccccc1C(=O)O)c1ccc2ccccc2c1 | -0.72 °C | -0.23 °C | 0.09 °C | 0 °C | 0.8 °C | 1.85 °C
31 | COc1cc(CN(CCN)C(=O)N[C@@H](C)c2ccccc2)ccc1OCc1ccccc1 | 0.76 °C | 1.02 °C | 0.16 °C | -0.67 °C | 0.02 °C | 0.4 °C
32 | Cc1cc(CN)cc(C)c1-c1ncn(C)c1-c1cncn1C | 0.16 °C | -0.16 °C | 0.37 °C | 0.19 °C | 0.11 °C | -0.37 °C
33 | C=CC(=O)Nc1cccc(C)c1Nc1ncc2cc(-c3c(Cl)c(OC)cc(OC)c3Cl)ccc2n1 | 0.49 °C | 0.87 °C | 0.34 °C | -1.24 °C | -3.69 °C | -2.08 °C
34 | CCCCCCCN(CCc1ccc(SC(C)(C)C(=O)O)cc1)C(=O)Nc1ccc(F)cc1F | 0.48 °C | 0 °C | 0.48 °C | -1.12 °C | -0.08 °C | -1.93 °C
35 | CC(C)C(=O)N1CCC(c2cn(C)c3ncc(NC(=O)c4cccc(C#N)c4)c(C(F)(F)F)c23)CC1 | -0.05 °C | 0.71 °C | 0.74 °C | -0.4 °C | 0.36 °C | -0.71 °C
36 | CC(C)c1nc2c(c3c1[C@H](c1ccc(C(F)(F)F)cc1)OC31CCOCC1)[C@H](O)CC(C)(C)C2 | -0.1 °C | -0.68 °C | -0.53 °C | -1.62 °C | -0.14 °C | -0.26 °C
37 | Cc1cc2c(cc(C(=O)N[C@H](CO)c3ccc(S(=O)(=O)CC(=O)O)cc3)n2C)c(Cl)c1Cl | 1.12 °C | -0.15 °C | -1.41 °C | -0.78 °C | 0.62 °C | 3.77 °C
38 | CN(C(=O)c1ccccc1)c1ccc2c(c1)[nH]/c(=N\C(=O)c1ccc(Br)s1)n2CCC(N)=O | 3.94 °C | 0.69 °C | 6.56 °C | 0.89 °C | 0.41 °C | 3.75 °C
39 | CCC(C)(C)CC[C@H](NC(=O)N1CCOCC1)C(=O)NC1(C#N)CCN(C)CC1 | -0.14 °C | 0.95 °C | 0.34 °C | 0.11 °C | 0.54 °C | 0.69 °C
40 | O=C1COc2cc(C(=O)N(Cc3ccc(C(=O)Nc4ccncn4)cc3)C3CC3)ccc2N1 | 0.5 °C | 0.47 °C | -0.01 °C | -0.19 °C | 0.31 °C | 0.08 °C
41 | COCCCS(=O)(=O)c1cc(C)c(-c2ccc(F)c3c2CC[C@H]3Oc2ccc3c(c2)OC[C@H]3CC(=O)O)c(C)c1 | 0.43 °C | 0 °C | 0.06 °C | 0 °C | 0 °C | -0.86 °C
42 | COc1ccc(S(=O)(=O)N2CCOCC2)cc1Nc1ccc2c(n1)N(C1CCN(C)CC1)[C@H](C)C(=O)N2C | -0.01 °C | 0.43 °C | 0.44 °C | 0.08 °C | 0.18 °C | 0 °C
43 | CN(C)C/C=C/C(=O)Nc1cccc(S(=O)(=O)N2CCC(NC(=O)c3n[nH]cc3NC(=O)c3c(Cl)cc(Cl)cc3Cl)CC2)c1 | 3.66 °C | 11.4 °C | 2.28 °C | 10.9 °C | 1.34 °C | 2.6 °C
44 | CCc1cc2c(cc1N1CCC(N3CCOCC3)CC1)C(C)(C)c1[nH]c3cc(C#N)ccc3c1C2=O | 0.88 °C | 1.02 °C | 0.16 °C | 0.18 °C | 0.1 °C | -0.02 °C
45 | CN1CCC(F)(Cn2cnc(-c3ccc(F)cn3)c2-c2ccnc3[nH]ccc23)CC1 | 0.05 °C | 0.48 °C | 8.14 °C | -0.54 °C | 0.37 °C | -0.98 °C
46 | C[C@@H](COCCC(=O)N1CCN(c2ncc(C(F)(F)F)cn2)CC1)Nc1cn[nH]c(=O)c1C(F)(F)F | 0.32 °C | 0.9 °C | -0.05 °C | -0.82 °C | 0.42 °C | -0.45 °C
47 | O=C1CCCN1CCNc1nc(Nc2ccc(Cl)c(Cl)c2)ncc1C(F)(F)F | 4.3 °C | 5.26 °C | 0.96 °C | 3.17 °C | 4.18 °C | 11.2 °C

From ChEMBL document CHEMBL5308504, “Tm Shift (DSF) assay results for EUbOPEN Chemogenomics Library” (2023)
